In PubChem BioAssay:
Calls of active or inactive are those of the source.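 How the source made its calls: active means visually confirmed hit in the image check and inhibition above 20%; inconclusive means visually confirmed hit but inhibition not above 20%; inactive means no visual hit in the image check.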

Assay: inhibitors of E-selectin induction by TNFa, primary screen, imaging, HUVEC, immunofluorescence, MLSMR starter and 10KST1 sets (AID 487);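 on inhibition: signal is fraction of cell area covered by stained E-selectin grains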;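 on nuclei count: 100% = median nuclei count of all wells on the same plate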
Settings: HUVEC TNFalpha-induced E-selectin immunofluorescence imaging, at 2 µM; inhibition: stronger effect = higher value; nuclei count: measured here: cell number, toxicity

**Q.** For CC(=O)c1c(C)[nH]c(C(=O)Nc2ccc3c(c2)OCCO3)c1C, which nuclei count is on record?
**A.** The nuclei count was 114%.

**Q.** And the inhibition?
**A.** The inhibition was -18.4% (inactive).

**Q.** With O=c1cc(-c2ccccc2)[nH]c2nc3ccccc3n12 as the compound, how does the inhibition read?
**A.** The inhibition was -4.8% (inactive).

**Q.** What about the nuclei count of the same compound?
**A.** The nuclei count was 96.2%.

**Q.** For Cc1cccc(-n2c(Cc3cc(=O)[nH]c(=O)[nH]3)nnc2SCC(=O)NCc2ccco2)c1, which nuclei count is on record?
**A.** Its nuclei count is 101%.

**Q.** What about the inhibition of the same compound?
**A.** Its inhibition is -15.1% (inactive).

**Q.** Which nuclei count does the source give for O=C(COc1nnc2ccccn12)N1CCN(S(=O)(=O)c2ccccc2)CC1 here?
**A.** Its nuclei count is 122%.

**Q.** And the inhibition?
**A.** The inhibition was -18.1% (inactive).

**Q.** Which inhibition does the source give for Cc1cc(N2C(=O)C3C4C=CC(C4)C3C2=O)ccc1Br (stereo not given) here?
**A.** Its inhibition is 98.6% (active).

**Q.** And the nuclei count?
**A.** The nuclei count was 42%.

**Q.** For Cc1ccc(S(=O)(=O)N(CC(=O)N2CCOCC2)CC(=O)N2CCOCC2)cc1, which inhibition is on record?
**A.** Its inhibition is -163% (inactive).

**Q.** And the nuclei count?
**A.** Its nuclei count is 106%.

**Q.** With COc1ccc(C2=NOC(C(=O)NCc3ccc(F)cc3)C2)cc1OC (stereo not given) as the compound, how does the nuclei count read?
**A.** The nuclei count was 99.1%.

**Q.** And the inhibition?
**A.** Its inhibition is -172% (inactive).

**Q.** With COCCCNS(=O)(=O)c1ccc2c(c1)CCN2C(C)=O as the compound, how does the nuclei count read?
**A.** The nuclei count was 139%.

**Q.** What about the inhibition of the same compound?
**A.** The inhibition was -31.6% (inactive).

**Q.** Which nuclei count does the source give for COc1ccc(C(NC(=O)c2ccco2)c2ccc(OC)c(OC)c2)cc1 (stereo not given) here?
**A.** The nuclei count was 114%.

**Q.** What about the inhibition of the same compound?
**A.** Its inhibition is -24.8% (inactive).

**Q.** For CCC(C)N=C1SCC(C)(/C=N/O)S1 (stereo not given), which nuclei count is on record?
**A.** The nuclei count was 122%.

**Q.** What about the inhibition of the same compound?
**A.** Its inhibition is -31.5% (inactive).

**Q.** Which results are given for COc1ccc(-c2noc(CCC(=O)Nc3nc4ccccc4s3)n2)cc1?
**A.** nuclei count: 106%; inhibition: -35% (inactive)

**Q.** Which inhibition does the source give for CCCC1(C(=O)OCC)NC(c2ccc(N(C)C)cc2)C2C(=O)N(c3ccccc3)C(=O)C21 (stereo not given) here?
**A.** The inhibition was -15.1% (inactive).

**Q.** And the nuclei count?
**A.** Its nuclei count is 95%.

**Q.** Which inhibition does the source give for Cc1nnc(SCC(=O)Nc2ccc3c4c(cccc24)CC3)n1C here?
**A.** Its inhibition is -41.4% (inactive).

**Q.** What about the nuclei count of the same compound?
**A.** Its nuclei count is 108%.

**Q.** Which inhibition does the source give for CCCCCC1NC(=O)NC1CCCCCC(=O)O (stereo not given) here?
**A.** The inhibition was -129% (inactive).

**Q.** And the nuclei count?
**A.** The nuclei count was 123%.

**Q.** What does the source list for O=C(Nc1ccccc1C(=O)N1CCCCCC1)c1cccc(S(=O)(=O)N2CCOCC2)c1?
**A.** inhibition: -60.5% (inactive); nuclei count: 84.2%

**Q.** What does the source list for CC(C(=O)c1ccccc1)n1cnc2ccccc2c1=O (stereo not given)?
**A.** nuclei count: 96.9%; inhibition: -0.6% (inactive)

**Q.** What does the source list for COc1cc(OC)c(C(=O)Nc2ncn[nH]2)cc1OC?
**A.** nuclei count: 108%; inhibition: -95.9% (inactive)

**Q.** What does the source list for CCOC(=O)C1=C(Cn2cnc3ccccc32)NC(=O)NC1c1cc(C)ccc1C (stereo not given)?
**A.** inhibition: 0.3% (inactive); nuclei count: 104%

**Q.** Which results are given for CCOC(=O)c1c(NC(=O)CSc2nnc(-c3cccnc3)o2)sc(C)c1C?
**A.** inhibition: -15% (inactive); nuclei count: 98.1%

**Q.** Which nuclei count does the source give for CC(=O)c1cc2c(=O)c3cc(C)ccc3oc2nc1C here?
**A.** Its nuclei count is 187%.

**Q.** What about the inhibition of the same compound?
**A.** Its inhibition is -96.2% (inactive).

**Q.** With COc1ccc(NC(=O)CSc2nnc(-c3ccncc3)n2CC2CCCO2)c(OC)c1 (stereo not given) as the compound, how does the inhibition read?
**A.** The inhibition was -89.2% (inactive).

**Q.** What about the nuclei count of the same compound?
**A.** Its nuclei count is 119%.

**Q.** Which results are given for CCOC(=O)c1ccccc1NC(=O)COC(=O)C1=COCCO1?
**A.** nuclei count: 95.5%; inhibition: -92% (inactive)

**Q.** For CCN(Cc1nc2cc(OC)c(OC)cc2c(=O)[nH]1)C(=O)c1ccc(S(=O)(=O)N(C)C)cc1, which nuclei count is on record?
**A.** The nuclei count was 89.6%.

**Q.** What about the inhibition of the same compound?
**A.** The inhibition was 14.8% (inactive).

**Q.** What does the source list for COc1ccc(Cc2nn3c(-c4cc(OC)c(OC)c(OC)c4)nnc3s2)cc1?
**A.** inhibition: 20.8% (inactive); nuclei count: 103%

**Q.** With Cc1nc(NC(=O)C2CC3CCCC(C2)C3=O)sc1C (stereo not given) as the compound, how does the nuclei count read?
**A.** Its nuclei count is 106%.

**Q.** And the inhibition?
**A.** The inhibition was -36.5% (inactive).

**Q.** For O=S(=O)(NC1=NCCC1)c1cccs1, which nuclei count is on record?
**A.** The nuclei count was 103%.

**Q.** What about the inhibition of the same compound?
**A.** The inhibition was 27.1% (inactive).

**Q.** What does the source list for O=C(COC(=O)C1=COCCO1)Nc1ccccc1Oc1ccccc1?
**A.** inhibition: -33.5% (inactive); nuclei count: 103%

**Q.** With O=C(CSc1nc(-c2ccco2)cc(C(F)(F)F)n1)N1CCCc2ccccc21 as the compound, how does the inhibition read?
**A.** Its inhibition is -20.9% (inactive).

**Q.** And the nuclei count?
**A.** The nuclei count was 114%.

**Q.** With O=c1oc2ccccc2n1CCc1ccccc1 as the compound, how does the inhibition read?
**A.** The inhibition was -76.9% (inactive).

**Q.** And the nuclei count?
**A.** The nuclei count was 238%.

**Q.** Which results are given for CS(=O)(=O)N(CC(=O)O)c1cccc(Cl)c1?
**A.** inhibition: -49% (inactive); nuclei count: 121%

**Q.** What does the source list for O=C(OCC(=O)N1CCCC1)c1cncc(Br)c1?
**A.** nuclei count: 102%; inhibition: 35.3% (inactive)

**Q.** What does the source list for O=C(O)C1CC(=O)N(Cc2ccccc2)C1 (stereo not given)?
**A.** inhibition: -43.7% (inactive); nuclei count: 127%

**Q.** For CC(C(=O)Oc1ccc2c(c1)OCO2)N1C(=O)c2ccccc2C1=O (stereo not given), which nuclei count is on record?
**A.** The nuclei count was 101%.

**Q.** And the inhibition?
**A.** Its inhibition is -33.5% (inactive).

**Q.** Which nuclei count does the source give for COc1cccc(-n2nnnc2SCC(=O)NCc2ccco2)c1 here?
**A.** Its nuclei count is 128%.

**Q.** What about the inhibition of the same compound?
**A.** Its inhibition is -44.9% (inactive).

**Q.** Which results are given for CCOC(=O)c1cccc(NC(=O)CCn2nnc3ccccc32)c1?
**A.** inhibition: -4.7% (inactive); nuclei count: 118%

**Q.** For Clc1ccc(Cl)c(-c2nn3c(COc4ccccc4)nnc3s2)c1, which inhibition is on record?
**A.** Its inhibition is -81.1% (inactive).

**Q.** And the nuclei count?
**A.** The nuclei count was 139%.

**Q.** For Nc1nnc(SCC(=O)N2CCN(c3ccccc3)CC2)n1-c1ccccc1, which inhibition is on record?
**A.** The inhibition was -82% (inactive).

**Q.** What about the nuclei count of the same compound?
**A.** Its nuclei count is 111%.

**Q.** Which results are given for C=CCn1c(C)cc(C(=O)CSc2nc3ccccc3c(=O)[nH]2)c1C?
**A.** nuclei count: 104%; inhibition: -59.5% (inactive)

**Q.** For c1ccc(-c2cn3cccnc3n2)cc1, which inhibition is on record?
**A.** The inhibition was -66.8% (inactive).

**Q.** What about the nuclei count of the same compound?
**A.** Its nuclei count is 123%.

**Q.** What does the source list for C#CC(CO)N(CCN(Cc1ccccc1)C(C#C)CO)Cc1ccccc1 (stereo not given)?
**A.** inhibition: -29.5% (inactive); nuclei count: 112%
